# Source: PubChem BioAssay (NCATS)
# Values joined by “and” are separate entries in the source; they are usually repeats but may differ in a detail not shown here. Equal values may be shown once. Inconclusive results are not listed. Active and inactive are the calls of the source. Unless noted, the call rests on the fitted dose curve; in most records, active means well fitted curve in the direction sought with a large enough effect; inconclusive means small, poorly fitted or top-dose-only effect, or another doubt; inactive means no such curve, though single readings can be large; an effect the other way counts as inactive or inconclusive.
# Assays:
# [1] = biological target: Alpha-galactosidase A (Homo sapiens) (UniProt P06280); assay: Counterscreen for Glucocerebrosidase Inhibitors: qHTS Assay for Human alpha-Galactosidase at pH 4.5 (AID 992); further: 0% is about no effect
# Alpha-galactosidase A (Homo sapiens), sequence (P06280 whole entry, looked up): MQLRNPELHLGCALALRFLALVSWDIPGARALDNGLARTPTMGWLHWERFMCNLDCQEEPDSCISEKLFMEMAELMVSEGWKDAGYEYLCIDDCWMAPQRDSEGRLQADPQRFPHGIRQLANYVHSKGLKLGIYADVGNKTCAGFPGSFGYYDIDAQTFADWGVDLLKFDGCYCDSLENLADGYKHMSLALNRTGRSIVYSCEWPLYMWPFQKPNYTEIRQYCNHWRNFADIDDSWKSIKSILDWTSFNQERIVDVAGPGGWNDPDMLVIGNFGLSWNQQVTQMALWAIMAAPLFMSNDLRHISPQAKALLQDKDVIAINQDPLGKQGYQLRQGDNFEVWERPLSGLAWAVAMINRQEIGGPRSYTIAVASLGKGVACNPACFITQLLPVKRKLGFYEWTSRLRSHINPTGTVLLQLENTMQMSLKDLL
# Outline: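 Fluorogenic 4-MU alpha-D-galactoside (80 uM) hydrolysis, 2 nM enzyme, pH 4.5 citrate buffer + 0.005% Tween-20; 20 min RT; NaOH/glycine pH 10 stop; Ex365/Em440. Compounds titrated 0.7 nM–77 uM; Hill-equation AC50.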
# [2] = biological target: alpha-glucosidase (Oryza sativa, rice) (UniProt Q653V4); assay: Counterscreen for Glucocerebrosidase Inhibitors: qHTS Assay for Rice alpha-Glucosidase at pH 5.0 (AID 997);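 further: 0% = full activity with enzyme and -100% = basal without enzyme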
# Outline: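 Endpoint fluorogenic assay at pH 5.0: compounds (0.7 nM to 77 uM) titrated against 4 nM rice enzyme and 400 uM 4-MU-alpha-glucoside for 20 min at room temperature; NaOH/glycine stop, read ex 365/em 440 nm, Hill-fitted AC50.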
# [3] = Validation of Assay for Modulators of Lamin A Splicing (AID 1459; active means well fitted curve in the direction sought with a large enough effect in the signal ratio; the % refers to the signal ratio;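 further: cells exposed to compound for two days before reading; 0% is about no effect; ratio rise marks activators and ratio drop marks inhibitors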)
# Outline: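 HeLa S3 lamin A-EGFP/DsRed2 stable clone, 600 cells/well, Opti-MEM 2% FBS; compounds by pin tool; 48 hrs, 37 °C/5% CO2; Acumen 488 nm scan, objects 10-100 um; GFP/RFP intensity ratio.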
# [4] = qHTS Assay for Lipid Storage Modulators (AID 1519; calls by dose curve; on activity change, negative = inhibition: on the % scale 0 is the no-effect control and ±100 the full control effect); conditions: Drosophila S3 cells, BODIPY lipid droplet/cell ratio, laser cytometry, cells loaded with oleic acid
# Outline: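 Cells seeded at 5,000 per well were treated with compounds over a concentration series and loaded with oleic acid (400 uM, as added). Lipid droplet fluorescence (488 nm excitation, 500-530 nm channel) was read by laser-scanning cytometry and normalized to 20 uM Triacsin C.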
# [5] = biological target: DNA repair nuclease/redox regulator APEX1 (Homo sapiens) (UniProt P27695); assay: qHTS Validation Assay for Inhibitors of the Human Apurinic/apyrimidinic Endonuclease 1 (APE1) (AID 1705; further: potency means the concentration at half of the fitted maximal effect;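 on activity change, negative = inhibition: TAMRA fluorescence gain over two minutes as APE1 cuts a quenched THF abasic duplex; on the % scale 0 is the no-effect control and ±100 the full control effect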)
# DNA repair nuclease/redox regulator APEX1 (Homo sapiens), sequence (P27695 whole entry, looked up): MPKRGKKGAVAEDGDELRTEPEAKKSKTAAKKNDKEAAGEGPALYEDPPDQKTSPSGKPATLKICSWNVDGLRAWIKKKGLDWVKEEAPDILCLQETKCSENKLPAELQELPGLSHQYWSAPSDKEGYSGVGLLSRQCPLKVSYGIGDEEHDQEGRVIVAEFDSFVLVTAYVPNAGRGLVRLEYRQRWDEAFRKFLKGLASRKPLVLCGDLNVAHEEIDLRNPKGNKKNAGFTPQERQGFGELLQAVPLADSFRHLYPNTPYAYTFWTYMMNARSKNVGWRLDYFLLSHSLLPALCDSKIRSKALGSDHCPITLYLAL
# Outline: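 qHTS, 1536-well. APE1 + cpd 15 min RT → 50 nM TAMRA/BHQ-2 THF-abasic dsDNA substrate → kinetic fluorescence, 3 reads/60 s; delta(read3−read1) = reaction progress. No-enzyme buffer = negative control.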
# [6] = Counterscreen for APE1 Inhibitors: Fluorescent Dye Displacement Validation Assay (AID 1707); further: potency means the concentration at half of the fitted maximal effect;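 on activity change, negative = inhibition: plate controls were ThO with dsDNA and no compound for no effect and ThO without dsDNA for full effect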
# Outline: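 Endpoint fluorescence read at 480 nm excitation / 540 nm emission; DNA-binding compounds lower signal by displacing 250 nM Thiazole Orange from 50 nM dsDNA containing a tetrahydrofuran abasic site, Tris-HCl pH7.5 buffer with NaCl and MgCl2.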
# [7] = Cell Viability - LYMP2-012 (AID 982);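 further: cellular ATP by luciferase luminescence where a drop means cytotoxicity; cells exposed to compound for one day before reading; 0% = DMSO only and full loss = 92 µM tetraoctylammonium bromide; nearly all actives have a fitted effect of over 55% in size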
# [8] = Cell Viability - LYMP2-022 (AID 987);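 further: 0% = DMSO alone and full effect = tetraoctylammonium bromide at 92 µM; nearly all actives have a fitted effect of over 55% in size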
# Outline: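 In this qHTS cytotoxicity screen, compound titrations were incubated 24 hr at 37 C with human lymphoblastoid cells in complete medium. Luciferase-based ATP luminescence provided the viability signal.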
# [9] = Cell Viability - LYMP1-002 - Assay at 24 hr (AID 993); further: on the % scale 0 is the no-effect control and ±100 the full control effect
# Outline: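 Viability was judged from intracellular ATP using a luciferase read-out, following a 24-hour compound incubation at 37 C of lymphoblastoid cells seeded at 2500 per well. Concentration-response data were fitted to the Hill equation for AC50.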
# [10] = Cell Viability - LYMP1-002 - Assay at 40 hr (AID 994);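 further: 0% = DMSO only and full inhibition = 92 µM tetraoctylammonium bromide; nearly all actives have a fitted effect of over 60% in size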
# Outline: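 Concentration-dependent ATP loss after 40 hr treatment at 37 C defined toxicity; AC50 values were obtained by fitting the standard Hill equation.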
# [11] = measured here: cell count channel max response
# [12] = measured here: lipid channel max response
compound,measurement,setting,value
O=C(CCc1ccc(O)cc1)c1c(O)cc(O)cc1O,outcome,[1],inactive
same,outcome,[2],inactive
same,outcome,[3],inactive
same,"activity change, negative = inhibition",[4]; at 57.5 µM (top of the series),10.4% (inactive)
same,max response,[4]; [11],5.8%
same,max response,[4]; [12],18.1%
same,Potency,[5],inactive
same,Potency,[6],inactive
COc1cc(OC)c(C(=O)CCCN2CCCC2)c(OC)c1,"activity change, negative = inhibition",[4]; at 25.7 µM (top of the series),-0.942% (inactive)
same,max response,[4]; [11],-9.33%
same,max response,[4]; [12],-9.82%
Cc1nc2n(c(=O)c1CCN1CCC(c3noc4cc(F)ccc34)CC1)CCCC2,outcome,[1],inactive
same,outcome,[2],inactive
same,outcome,[3],inactive
same,"activity change, negative = inhibition",[4]; at 25.7 µM (top of the series),-3.92% (inactive)
same,"activity change, negative = inhibition",[4]; at 57.5 µM (top of the series),0.755% (inactive)
same,max response,[4]; [11],-8.38% and -35%
same,max response,[4]; [12],-11.2% and -35%
same,Potency,[5],inactive
same,Potency,[6],inactive
CC(=O)N1CCN(c2ccc(OC[C@H]3CO[C@](Cn4ccnc4)(c4ccc(Cl)cc4Cl)O3)cc2)CC1,outcome,[1],inactive
same,outcome,[2],inactive
same,outcome,[3],inactive
same,Potency,[5],inactive
same,Potency,[6],inactive
CN(C)CCCC1(c2ccc(F)cc2)OCc2cc(C#N)ccc21 (centres undefined),outcome,[3],inactive
same,"activity change, negative = inhibition",[4]; at 57.5 µM (top of the series),0.497% (inactive)
same,max response,[4]; [11],-10.6%
same,max response,[4]; [12],-12.9%
same,Potency,[5],inactive
same,Potency,[6],inactive
C[C@@H](N)C1CCC(C(=O)Nc2ccncc2)CC1 (some centres undefined),outcome,[3],inactive
same,"activity change, negative = inhibition",[4]; at 57.5 µM (top of the series),2.12% (inactive)
same,max response,[4]; [11],-4.26%
same,max response,[4]; [12],-0.634%
same,Potency,[5],inactive
same,Potency,[6],inactive
O=C(O)c1cn(-c2ccc(F)cc2)c2cc(N3CCNCC3)c(F)cc2c1=O,"activity change, negative = inhibition",[4]; at 57.5 µM (top of the series),4.61% (inactive)
same,max response,[4]; [11],14.8%
same,max response,[4]; [12],20.1%
S=c1nc[nH]c2nc[nH]c12,"activity change, negative = inhibition",[4]; at 57.5 µM (top of the series),2.17% (inactive)
same,max response,[4]; [11],9.84%
same,max response,[4]; [12],14.8%
CCN(CCO)CCCC(C)Nc1ccnc2cc(Cl)ccc12 (centres undefined),"activity change, negative = inhibition",[4]; at 57.5 µM (top of the series),5.88% (inactive)
same,max response,[4]; [11],13.5%
same,max response,[4]; [12],23.6%
COc1cc2nc(N3CCN(C(=O)C4CCCO4)CC3)nc(N)c2cc1OC (centres undefined),outcome,[3],inactive
same,"activity change, negative = inhibition",[4]; at 57.5 µM (top of the series),0.288% (inactive)
same,max response,[4]; [11],-1.5%
same,max response,[4]; [12],-3.7%
same,Potency,[5],inactive
same,Potency,[6],inactive
C[C@H](Cc1ccc(O)c(O)c1)[C@@H](C)Cc1ccc(O)c(O)c1,outcome,[1],inactive
same,outcome,[2],inactive
same,outcome,[3],inactive
same,Potency,[5],inactive
CC1(C)C(=O)N(CCN2CCC(C(=O)c3ccc(F)cc3)CC2)c2ccccc21,outcome,[1],inactive
same,outcome,[2],inactive
same,outcome,[3],inactive
same,Potency,[5],inactive
same,Potency,[6],inactive
CN1C(C(=O)Nc2ccccn2)=C(O)c2sccc2S1(=O)=O,"activity change, negative = inhibition",[4]; at 25.7 µM (top of the series),-0.44% (inactive)
same,max response,[4]; [11],-5.92%
same,max response,[4]; [12],-4.62%
CCOc1cc(CC(=O)N[C@@H](CC(C)C)c2ccccc2N2CCCCC2)ccc1C(=O)O,"activity change, negative = inhibition",[4]; at 25.7 µM (top of the series),0.216% (inactive)
same,max response,[4]; [11],-5.3%
same,max response,[4]; [12],-9.52%
O=C1c2c(O)cc(O)cc2OC(c2ccc(O)c(O)c2)C1O (centres undefined),outcome,[3],inactive
same,"activity change, negative = inhibition",[4]; at 57.5 µM (top of the series),0.956% (inactive)
same,max response,[4]; [11],37.7%
same,max response,[4]; [12],36.5%
same,Potency,[5],inactive
same,Potency,[6],inactive
Cc1ncc([N+](=O)[O-])n1CC(C)O (centres undefined),"activity change, negative = inhibition",[4]; at 57.5 µM (top of the series),2.12% (inactive)
same,max response,[4]; [11],10.3%
same,max response,[4]; [12],12.9%
Cc1cc(O)c2c(c1)C(=O)c1cc(O)cc(O)c1C2=O,Potency,[7],inactive
same,Potency,[8],inactive
same,outcome,[1],inactive
same,Potency,[9],inactive
same,Potency,[10],inactive
same,outcome,[2],inactive
same,outcome,[3],inactive
CC1Cc2ccccc2N1NC(=O)c1ccc(Cl)c(S(N)(=O)=O)c1 (centres undefined),"activity change, negative = inhibition",[4]; at 57.5 µM (top of the series),7.15% (inactive)
same,max response,[4]; [11],9.62%
same,max response,[4]; [12],23.5%
Nc1nc(Cl)nc2c1ncn2[C@H]1C[C@H](O)[C@@H](CO)O1,"activity change, negative = inhibition",[4]; at 57.5 µM (top of the series),-3.99% (inactive)
same,max response,[4]; [11],-0.0923%
same,max response,[4]; [12],-3.39%
O=C(NC(Cc1cc(=O)[nH]c2ccccc12)C(=O)O)c1ccc(Cl)cc1 (centres undefined),"activity change, negative = inhibition",[4]; at 57.5 µM (top of the series),11.1% (inactive)
same,max response,[4]; [11],17.3%
same,max response,[4]; [12],35%
O=c1c(O)c(-c2cc(O)c(O)c(O)c2)oc2cc(O)cc(O)c12,outcome,[1],inactive
same,outcome,[2],inactive
same,outcome,[3],inactive
same,"activity change, negative = inhibition",[4]; at 25.7 µM (top of the series),2.34% (inactive)
same,"activity change, negative = inhibition",[4]; at 57.5 µM (top of the series),14.6% (inactive) and -3.22% (inactive)
same,max response,[4]; [11],-7.21% and 17.3% and -40.9%
same,max response,[4]; [12],-2.79% and 29.1% and -42.9%
same,Potency,[5],355 nM (active)
same,Potency,[6],3550 nM (active)
Cc1cccc(C#Cc2ccccc2)n1,outcome,[1],inactive
same,outcome,[2],inactive
same,outcome,[3],inactive
same,"activity change, negative = inhibition",[4]; at 57.5 µM (top of the series),0.257% (inactive)
same,max response,[4]; [11],-2.56%
same,max response,[4]; [12],-2.47%
same,Potency,[5],inactive
same,Potency,[6],inactive
